Source: PubChem BioAssay
In the library only some 1.6% were active in any assay of this set; here they are far more common.
KCNQ2 block: blocks the rat KCNQ2 potassium channel. 1.1% of 310,000 active. B-score at 10 µM. CHO-K1 KCNQ2, FluxOR thallium flux, 20 min; active compounds read low. O88943;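 active = fluorescence ratio B-score at most minus 3 library SDs, with starting brightness B-score within 2 library SDs, cut at about -5.5 in these data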
Target sequence (O88943 whole entry, looked up): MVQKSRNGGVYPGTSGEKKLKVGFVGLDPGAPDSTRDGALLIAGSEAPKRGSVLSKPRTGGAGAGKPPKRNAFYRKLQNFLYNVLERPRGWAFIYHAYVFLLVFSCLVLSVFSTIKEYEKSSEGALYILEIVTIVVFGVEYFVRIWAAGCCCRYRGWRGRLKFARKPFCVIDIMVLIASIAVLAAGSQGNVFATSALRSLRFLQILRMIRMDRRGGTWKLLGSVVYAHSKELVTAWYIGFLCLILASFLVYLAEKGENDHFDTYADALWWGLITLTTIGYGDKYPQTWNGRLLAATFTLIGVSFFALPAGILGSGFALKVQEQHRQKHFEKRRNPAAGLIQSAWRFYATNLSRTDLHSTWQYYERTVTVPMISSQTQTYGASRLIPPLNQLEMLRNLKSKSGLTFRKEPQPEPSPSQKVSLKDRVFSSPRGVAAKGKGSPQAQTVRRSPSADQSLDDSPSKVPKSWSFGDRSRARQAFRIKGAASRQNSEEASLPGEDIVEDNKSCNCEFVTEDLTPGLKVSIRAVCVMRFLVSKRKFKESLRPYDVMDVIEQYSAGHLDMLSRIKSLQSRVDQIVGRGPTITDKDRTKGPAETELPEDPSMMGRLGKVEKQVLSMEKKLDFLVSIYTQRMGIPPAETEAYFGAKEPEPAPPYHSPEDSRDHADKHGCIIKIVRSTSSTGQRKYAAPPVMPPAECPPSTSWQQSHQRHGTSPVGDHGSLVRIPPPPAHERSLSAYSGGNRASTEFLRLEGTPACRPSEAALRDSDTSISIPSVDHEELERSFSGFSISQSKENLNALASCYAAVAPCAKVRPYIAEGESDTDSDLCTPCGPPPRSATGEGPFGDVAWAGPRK
KCNQ2 enhance: potentiators of rat KCNQ2 potassium channel. O88943. CHO-K1 KCNQ2, FluxOR thallium flux fluorescence; active compounds read high. B-score at 10 µM. 0.54% of 310,000 active. AID 2239;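 active = fluorescence ratio B-score at least 3 SD of library B-scores, with initial fluorescence B-score within 3 of them, cut at about 5.3 in these data; same plate scores as AID 2156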;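 note: B-score of peak minus minimum over baseline fluorescence ratio after K+ and Tl+ stimulus; positive B-score means potentiation of KCNQ2 with more thallium influx and brighter signal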
KCNQ2 block conf: rat KCNQ2 channel inhibition, confirmatory screen; KCNQ2-expressing cells, thallium flux; active compounds read low; 57% of 1,000 active; activity change, negative = inhibition, % at 10 µM; AID 493025; shares compounds with KCNQ2 block;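 note: 0% = vehicle wells and values are ratio percent relative to vehicle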
KCNQ1 spec: selectivity of KCNQ2 inhibitors against human KCNQ1. shares compounds with KCNQ2 block. KCNQ1-expressing cells, FluxOR thallium flux fluorescence; active compounds read low. activity change, negative = inhibition, % at 10 µM. 15% of 1,000 active;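 active = activity change at least 3 SD of negative controls below their mean in both duplicate wells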;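 note: CHO cells stably transfected with KCNQ1 and depolarized by potassium stimulus; peak minus minimum fluorescence over baseline after thallium addition; 0% = vehicle negative control and -100% = blank without thallium stimulus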
CHO parental ctr: activity in parental CHO cells lacking KCNQ2 | shares compounds with KCNQ2 block | thallium flux counter-screen; active compounds read low | activity change, % at 10 µM | 14% of 1,000 active | AID 493029;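 note: 0% = vehicle negative controls with stimulus buffer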
KCNQ2 inh confirm: rat KCNQ2 inhibition confirmed by electrophysiology. 49% of 550 active. shares compounds with KCNQ2 block. KCNQ2-expressing cells, automated patch clamp current. calls only at 10 µM
An asterisk follows results filed as active. Unless noted, the rule behind the calls is not given here.

CCNC(=O)CSc1nnc(C2CC2)n1-c1ccccc1 was read as KCNQ2 block inactive.
For CCCCCCC(O)(c1ccccc1)C(CN1CCOCC1)c1ccccc1 (stereo not drawn) the results were KCNQ2 block inactive and KCNQ2 enhance 0.4.
Cc1ccccc1C(=NC(=O)c1ccccc1)c1ccccc1 was read as KCNQ2 block -8.46*, KCNQ2 enhance -8.46, KCNQ2 block conf -28.5%*, KCNQ1 spec inactive, CHO parental ctr inactive and KCNQ2 inh confirm active.
`COc1ccccc1CNC(=O)C(=O)NCC1CCCN1S(=O)(=O)c1cccs1` (stereo not drawn) gave KCNQ2 block inactive.
For COc1ccccc1CNC(=O)CSc1ccc(Br)cc1 the results were KCNQ2 block inactive.
C=CCn1c(Sc2ncc([N+](=O)[O-])s2)n[nH]c1=O was read as KCNQ2 block -9.8*, KCNQ2 enhance -9.8, KCNQ2 block conf -40.5%*, KCNQ1 spec inactive, CHO parental ctr inactive and KCNQ2 inh confirm inactive.
O=C(c1ccc2c(c1)OCO2)C1CCCN(Cc2cccc(C(F)(F)F)c2)C1 (stereo not drawn) was read as KCNQ2 block inactive.
For Cc1ccc(C(C)NC(=O)c2ccncc2)cc1C (stereo not drawn) the results were KCNQ2 block inactive and KCNQ2 enhance 1.01.
Screening COc1cc(C)ccc1OCc1cc(C(=O)N2CCN(C)C[C@@H]2c2ccccc2)no1 returned KCNQ2 block inactive and KCNQ2 enhance 0.05.
Cc1ccc(F)cc1NC(=O)c1c(-c2ccccc2)noc1C was read as KCNQ2 block -8.14*, KCNQ2 enhance -8.14, KCNQ2 block conf inactive, KCNQ1 spec inactive and CHO parental ctr inactive.
For CC1(C)Cc2c(C#N)c(NCC3CCCO3)nc(-c3ccco3)c2CO1 (stereo not drawn) the results were KCNQ2 block inactive.
For O=C(Nc1cccc(Cl)c1)C1CC1c1ccccc1 (stereo not drawn) the results were KCNQ2 block inactive and KCNQ2 enhance 0.27.
Screening COc1ccccc1NS(=O)(=O)c1ccc(Cl)c(NC(=S)NC(=O)C2CCCC2)c1 returned KCNQ2 block inactive.
`COc1ccccc1C(=O)n1nc(-c2ccccc2)nc1NCc1ccco1` gave KCNQ2 block -8.66*, KCNQ2 enhance -8.66, KCNQ2 block conf inactive, KCNQ1 spec inactive and CHO parental ctr inactive.
`Nn1c(SCc2ccccc2F)nnc1-c1ccccn1` gave KCNQ2 block inactive.
`O=[N+]([O-])c1ccc(C2CCCC/C2=N\OCc2cccc(F)c2)c([N+](=O)[O-])c1` (stereo not drawn) gave KCNQ2 block -8.3*, KCNQ2 enhance -8.3, KCNQ2 block conf inactive, KCNQ1 spec inactive and CHO parental ctr inactive.
For Cc1c(NC(=O)N(C)c2ccccc2)c(=O)n(-c2ccccc2)n1C the results were KCNQ2 block inactive.
O=P(c1ccccc1)(c1ccccc1)N(c1ccccc1)c1ccccc1 was read as KCNQ2 block -6.83*, KCNQ2 enhance -6.83, KCNQ2 block conf -20.0%*, KCNQ1 spec inactive, CHO parental ctr inactive and KCNQ2 inh confirm active.
Screening CN(CCOc1ccccc1)S(=O)(=O)c1ccc2oc3ccccc3c2c1 returned KCNQ2 block -7.8*, KCNQ2 enhance -7.8, KCNQ2 block conf -16.5%*, KCNQ1 spec inactive, CHO parental ctr inactive and KCNQ2 inh confirm inactive.
COC(=O)C(CC(=O)c1ccc(Br)cc1)n1cccn1 (stereo not drawn) was read as KCNQ2 block inactive.
CCC1CCCCN1C(=O)CCS(=O)(=O)c1ccc2c(c1)CCN2C(C)=O (stereo not drawn) was read as KCNQ2 block inactive and KCNQ2 enhance 0.76.
COc1ccc(Cl)cc1NS(=O)(=O)c1cccc(C(=O)NCC(c2ccco2)N(C)C)c1 (stereo not drawn) was read as KCNQ2 block inactive.
For O=[N+]([O-])c1ccccc1S(=O)(=O)N1CCCc2ccccc21 the results were KCNQ2 block inactive.
For CCS(=O)(=O)c1ccc2oc(SCC(=O)Nc3ccc(OC)cc3OC)nc2c1 the results were KCNQ2 block inactive and KCNQ2 enhance 0.67.
`COCCn1c(=O)[nH]c2cc(C(=O)Nc3cccc(C(C)=O)c3)ccc2c1=O` gave KCNQ2 block inactive.
`Cc1cc(C(=O)CSc2ccc(Cl)cc2)cc(C)c1OC(=S)N(C)C` gave KCNQ2 block -8.68*, KCNQ2 enhance -8.68, KCNQ2 block conf inactive, KCNQ1 spec inactive and CHO parental ctr inactive.
Screening Cc1cccc2nc(COc3ccc(Cl)c4cccnc34)cn12 returned KCNQ2 block -9.13*, KCNQ2 enhance -9.13, KCNQ2 block conf -29.0%*, KCNQ1 spec inactive, CHO parental ctr inactive and KCNQ2 inh confirm active.
Screening COc1ccccc1N1CCN(C(=O)C(Cc2ccccc2)NC(=O)C2CCCCC2)CC1 (stereo not drawn) returned KCNQ2 block -7.41*, KCNQ2 enhance -7.41, KCNQ2 block conf -33.0%*, KCNQ1 spec inactive, CHO parental ctr inactive and KCNQ2 inh confirm active.
For COc1ccccc1N=Nc1nc(-c2ccccc2)c(-c2ccccc2)[nH]1 the results were KCNQ2 block inactive.
COc1cccc(OC)c1C(=O)Nc1ccccc1Sc1ccccc1 was read as KCNQ2 block -6.98*, KCNQ2 enhance -6.98, KCNQ2 block conf inactive, KCNQ1 spec inactive and CHO parental ctr inactive.
Cc1nn(-c2ccc(N3CCOCC3)nn2)c(C)c1CCC(=O)NCc1ccccc1 was read as KCNQ2 block inactive and KCNQ2 enhance 0.78.
Screening Cc1nn(C)c2nc(-c3cccs3)cc(C(F)(F)F)c12 returned KCNQ2 block inactive.
`C[C@@H](CN1C2=NC[C@H](Cc3ccccc3)N2C[C@H]1Cc1ccc(O)cc1)NC(=O)CCC1CCCCC1` gave KCNQ2 block inactive.
Screening COc1ccc(CNC(=O)CN(Cc2ccc(Cl)cc2)S(=O)(=O)c2ccccc2)cc1 returned KCNQ2 block -7.45*, KCNQ2 enhance -7.45, KCNQ2 block conf -29.5%*, KCNQ1 spec inactive, CHO parental ctr inactive and KCNQ2 inh confirm inactive.
For Cc1ccc(C)c(S(=O)(=O)N2CCN(C(=O)CCCc3c[nH]c4ccccc34)CC2)c1 the results were KCNQ2 block inactive.
For CC(/C=C1\SC(=S)N(NC(=O)c2ccncc2)C1=O)=C\c1ccccc1 the results were KCNQ2 block inactive and KCNQ2 enhance 3.16.
Screening Cc1ccsc1-c1nc(CN2C[C@@H](C)O[C@@H](C)C2)c(C)o1 returned KCNQ2 block inactive and KCNQ2 enhance 0.67.
Clc1ccc(CSc2ccc(-c3ccccn3)nn2)cc1 was read as KCNQ2 block inactive.
O=C(/C=C/c1ccc(Cl)cc1)N(Cc1ccccc1)c1ccccn1 was read as KCNQ2 block -8.26*, KCNQ2 enhance -8.26, KCNQ2 block conf -31.0%*, KCNQ1 spec inactive, CHO parental ctr inactive and KCNQ2 inh confirm active.
C=CCn1c(SCC(=O)NC2CC2)nnc1C1CC1 was read as KCNQ2 block inactive.
`CSCCC(NC(=O)c1ccccc1Br)C(=O)N1CCC(C)CC1` (stereo not drawn) gave KCNQ2 block -11.5*, KCNQ2 enhance -11.5, KCNQ2 block conf -35.5%*, KCNQ1 spec -39.0%*, CHO parental ctr -30.0%* and KCNQ2 inh confirm active.
